An excerpt weighted towards active compounds, which were near 7.9% of everything screened.
KB-V1 cytotox: kills drug-selected multidrug resistant KB-V1 cells; 400,000 compounds, 3.4% hits; Potency, µM (top dose mostly 46.1 µM), most hits filed as cytotoxic; KB-V1 MDR cells viability, CellTiter-Glo, 72 h; AID 1347076; further: on the % scale 0 is the no-effect control and ±100 the full control effect; nearly all actives have a fitted effect of over 60% in size
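In this primary screen, KB-V1 cells overexpressing P-gp are incubated with library compounds (lowest to highest concentration) for 72 h at 37 degrees C before a luminescent ATP viability read.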
HT1080-NT tox: kills 2HG-producing HT-1080-NT fibrosarcoma cells; HT-1080-NT fibrosarcoma viability, CellTiter-Glo ATP luminescence, 48 h; Potency, µM (doses to about 46.1 µM), inactives show at the top dose activity, negative = less viability, most hits filed as cytotoxic; 360,000 compounds, 1.6% hits;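 further: NT is the 2HG producing partner of a matched IDH1 knockdown line; 0% = DMSO-treated cells and -100% = media-only wells without cells; nearly all actives have a fitted effect of over 55% in size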
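Toxicity toward the 2HG-producing NT line was scored as %Activity, normalised to DMSO and no-cell wells, from CellTiter-Glo luminescence after 48 hours' treatment.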
KB-3-1 tox: kills parental KB-3-1 adenocarcinoma cells | KB-3-1 viability, CellTiter-Glo ATP luminescence, 72 h | Potency, µM (doses to about 46.1 µM), hits mostly cytotoxic | 400,000 compounds, 1.4% hits | AID 1347075; further: on the % scale 0 is the no-effect control and ±100 the full control effect; nearly all actives have a fitted effect of over 60% in size
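Multi-concentration cytotoxicity screen in KB-3-1 cells grown in DMEM lacking phenol red with 10% FBS. After 72 h at 37 °C with compound, ATP-dependent luminescence was recorded.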
HT1080 IDH1KD tx: HT-1080 IDH1 knockdown cell toxicity (counter line); HT-1080 IDH1 knockdown viability, ATP luminescence, 48 h; Potency, µM (top dose mostly 46.1 µM), for the others: at the top dose activity, negative = toxicity, hits mostly cytotoxic; 360,000 compounds, 2% hits;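 further: 0% = DMSO wells and -100% = cell-free medium wells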
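CellTiter-Glo luminescence after 48 h compound exposure at 37 degrees C of IDH1-knockdown HT-1080 cells in 5% FBS RPMI. %Activity scaled between DMSO wells and cell-free media wells, with curves fitted and assigned curve classes.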
MCF10A rereplic: DNA re-replication induction in MCF 10a cells | MCF 10A DNA re-replication, Hoechst nuclear intensity, 48 h | Potency, µM (doses to about 46.1 µM), for the others: at the highest dose activity, positive = re-replication, usual class: activators | 350,000 compounds, 2.9% hits | AID 624296; further: % of control where 0% means no effect; nearly all actives have a fitted effect of over 50% in size
SW480 rerep: DNA re-replication induction in SW480 cells; Potency, µM (titrated, usually from 46.1 µM), without a hit: at the top dose re-replication activation, hits mostly activators; SW480 DNA re-replication, Hoechst DNA content imaging, 48 h; AID 624297; 340,000 compounds, 1.8% hits; further: % of control where 0% means no effect; nearly all actives have a fitted effect of over 55% in size
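Cells (250 per well) received 23 nL compound or DMSO by pin tool and were kept 48 hr at 37 C, 5% CO2. Nuclei were then stained with Hoechst for 40 min and scanned for DNA content.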
The depositor's hits bear a star; [ ] = remark or other dose. The call rests on the fitted dose curve; in most records, active means well fitted curve in the direction sought with a large enough effect; inconclusive means small, poorly fitted or top-dose-only effect, or another doubt; inactive means no such curve, though single readings can be large; an effect the other way counts as inactive or inconclusive. Potency means the concentration at half of the fitted maximal effect.

For CCN(CC)c1ccc(/C=C/c2ccc3ccccc3n2)cc1 the results were KB-V1 cytotox inconclusive and KB-3-1 tox 2.3µM*.
Screening CCOC(=O)c1cc(NC(=O)C2CCCO2)cc(C(=O)OCC)c1 (stereo not given) returned KB-V1 cytotox 13µM*, HT1080-NT tox 21%, KB-3-1 tox inactive, HT1080 IDH1KD tx 1%, MCF10A rereplic 1% and SW480 rerep -11%.
Screening Cc1ccc(C(=O)NNc2cc(N3CCCC3)nc(N3CCCC3)n2)cc1 returned KB-V1 cytotox 1.5µM*, HT1080-NT tox 6%, KB-3-1 tox inactive, HT1080 IDH1KD tx 3%, MCF10A rereplic 19% and SW480 rerep 10%.
`CCCCn1c(=O)[nH]c(=O)c2c1nc(-c1ccc(OCC)cc1)n2CC` gave KB-V1 cytotox inactive, HT1080-NT tox -1%, KB-3-1 tox inactive, HT1080 IDH1KD tx 7%, MCF10A rereplic 15% and SW480 rerep -6%.
`Cc1ccc(NC(=O)CSc2nnc3scc(-c4ccccc4)n23)cc1` gave KB-V1 cytotox inactive and KB-3-1 tox inactive.
For COC(=O)[C@@]12C[C@@H](CC(=O)NCCc3ccccc3OC)C(=O)N(CCc3ccc(OC)c(OC)c3)C1=CCC(C)(C)C2 the results were KB-V1 cytotox 21µM*, HT1080-NT tox inconclusive, KB-3-1 tox inconclusive and HT1080 IDH1KD tx inconclusive.
`COCCNC(=O)c1cc(-c2cccs2)on1` gave KB-V1 cytotox 21µM*, HT1080-NT tox -10%, KB-3-1 tox 21µM*, HT1080 IDH1KD tx -28%, MCF10A rereplic -6% and SW480 rerep 1%.
Screening COc1ccccc1C(=O)Nc1cccc(OCc2cc(=O)n3c4c(sc3n2)CCCC4)c1 returned KB-V1 cytotox inactive and KB-3-1 tox inactive.
`CCN(CC)c1nc2c3c(nc4c(c3c1C#N)CC(=O)N4c1ccc(Cl)cc1)NC(C)=N2` gave KB-V1 cytotox inactive, HT1080-NT tox -1%, KB-3-1 tox inconclusive, HT1080 IDH1KD tx -1%, MCF10A rereplic 9.2µM* and SW480 rerep 4%.
For Cn1nnnc1Sc1ncnc2scc(-c3ccc(-c4ccccc4)cc3)c12 the results were KB-V1 cytotox inconclusive, KB-3-1 tox 15µM*, MCF10A rereplic 8.2µM* and SW480 rerep inconclusive.
Screening CC(=O)c1ccc(S(=O)(=O)Nc2cccc(-c3ccc(N4CCCC4)nn3)c2)cc1 returned KB-V1 cytotox inactive and KB-3-1 tox inactive.
`O=C(COc1ccc([N+](=O)[O-])cc1Cl)NCCc1ccccc1` gave KB-V1 cytotox 21µM*, HT1080-NT tox 10%, KB-3-1 tox inactive, HT1080 IDH1KD tx 17%, MCF10A rereplic -4% and SW480 rerep 18%.
For O=C(Nc1cc(F)ccc1F)c1cc2nc(-c3ccco3)cc(C(F)(F)Cl)n2n1 the results were KB-V1 cytotox inactive and KB-3-1 tox inactive.
Screening Cc1oc(C(C)(C)C)cc1C(=O)N1CCN(C(c2ccccc2)c2ccccc2)CC1 returned KB-V1 cytotox inactive, HT1080-NT tox inconclusive, KB-3-1 tox inactive, HT1080 IDH1KD tx inconclusive, MCF10A rereplic 12µM* and SW480 rerep inconclusive.
Screening CCCCNC(=O)C[C@@H]1C[C@@]2(C(=O)OC)CC(C)(C)CC=C2N(CCc2ccc(OC)c(OC)c2)C1=O returned KB-V1 cytotox inconclusive, HT1080-NT tox 1%, KB-3-1 tox inactive and HT1080 IDH1KD tx 4%.
CCN(CC)S(=O)(=O)c1ccc2c(c1)nc(SCC(=O)NC1CC1)n2-c1ccccc1OC was read as KB-V1 cytotox inactive, HT1080-NT tox -4%, KB-3-1 tox inactive, HT1080 IDH1KD tx -10%, MCF10A rereplic 3% and SW480 rerep 0%.
COc1cc(OC)cc(C(=O)Nc2nc(CC(=O)NCc3ccccc3OC)cs2)c1 was read as KB-V1 cytotox 16µM*, HT1080-NT tox -19%, KB-3-1 tox inactive, HT1080 IDH1KD tx -18%, MCF10A rereplic inconclusive and SW480 rerep 3%.
CCOC(=O)c1cc(S(=O)(=O)N2CCN(c3ccccc3)CC2)[nH]n1 was read as KB-V1 cytotox inactive and KB-3-1 tox inactive.
`C[C@@H]1CN([C@@H](C)CO)C(=O)CCCn2nncc2CO[C@@H]1CN(C)C(=O)Nc1ccccc1C(F)(F)F` gave KB-V1 cytotox inactive, HT1080-NT tox 10%, KB-3-1 tox inactive and HT1080 IDH1KD tx 8%.
Screening COc1ccc2c(c1)-c1nc(NC(=O)c3ccco3)sc1CC2 returned KB-V1 cytotox 13µM*, HT1080-NT tox 10%, KB-3-1 tox inactive, HT1080 IDH1KD tx 9%, MCF10A rereplic inconclusive and SW480 rerep 4%.
`C=CCOC(=O)C1=C[C@@H](c2cn(C(C)=O)c3ccccc23)C[C@@H](OCc2ccc(CO)cc2)O1` gave KB-V1 cytotox inactive, HT1080-NT tox -4%, KB-3-1 tox inactive, HT1080 IDH1KD tx -14%, MCF10A rereplic 23µM* and SW480 rerep -29%.
FC(F)(F)c1cccc(Cn2nnnc2-c2cccc(C(F)(F)F)c2)c1 was read as KB-V1 cytotox 15µM*, HT1080-NT tox -9%, KB-3-1 tox inactive, HT1080 IDH1KD tx -25%, MCF10A rereplic inconclusive and SW480 rerep 0%.
For O=C(NC1CCCCC1)C(c1cccnc1)N(C(=O)CCl)c1cccc(Cl)c1 (stereo not given) the results were KB-V1 cytotox 21µM*, HT1080-NT tox 5.2µM*, KB-3-1 tox 23µM*, HT1080 IDH1KD tx 1.8µM*, MCF10A rereplic 13µM* and SW480 rerep 4.1µM*.
`COC(=O)c1ccc(C(C(=O)NC2CCCCC2)N(Cc2ccc(F)cc2)C(=O)Cc2cccs2)cc1` (stereo not given) gave KB-V1 cytotox 3.7µM*, HT1080-NT tox -4%, KB-3-1 tox inactive, HT1080 IDH1KD tx -29%, MCF10A rereplic 6% and SW480 rerep 3%.
